In PubChem BioAssay AID1159580 (chemical genetic matrix, 2015):
Values joined by “and” are separate entries in the source; they are usually repeats but may differ in a detail not shown here. Equal entries are not always repeated. About 2,000 (36%) of roughly 5,500 compounds were called active. About 18% were inconclusive and are not listed. No stated cut-off is given here; in the data, active means normalized growth mostly below about 0.91 (no sharp cut-off); inconclusive means no clear call, values can overlap the other calls; inactive means mostly above about 0.92. This is one part of the list.

Experiment: chemical genetic growth profiling, strain panel (AID 1159580);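 further: tested at 20 µM; growth read once vehicle control cultures reached saturation at 30 °C; 1 = growth at the plate median or of vehicle wells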
Details: S. cerevisiae deletion strains, growth OD

Measured: normalized growth

CCCc1nc2c(C)cc(-c3nc4ccccc4n3C)cc2n1Cc1ccc(-c2ccccc2C(=O)O)cc1
inactive: locus YAL013W, strain DEP1, stronger effect = lower value 1.01 | locus YAL021C, strain ccr4, stronger effect = lower value 1.02 | locus YAL026C, strain drs2, stronger effect = lower value 1 | locus YAL030W, strain snc1, stronger effect = lower value 1.01 | locus YBL061C, strain skt5, stronger effect = lower value 1.01 | locus YBR009C, strain hhf1, stronger effect = lower value 1.01 | locus YBR021W, strain FUR4, stronger effect = lower value 0.992 | locus YBR023C, strain chs3, stronger effect = lower value 1.01 | locus YBR171W, strain sec66, stronger effect = lower value 1.02 | locus YBR229C, strain ROT2, stronger effect = lower value 1 | locus YBR231C, strain swc5, stronger effect = lower value 1.02 | locus YBR279W, strain paf1, stronger effect = lower value 1.01 | locus YCL011C, strain gbp2, stronger effect = lower value 1.01 | locus YCL016C, strain dcc1, stronger effect = lower value 1 | locus YCL029C, strain bik1, stronger effect = lower value 1.01 | locus YCL069W, strain vba3, stronger effect = lower value 1.02 | locus YCR088W, strain abp1, stronger effect = lower value 1.02 | locus YDL005C, strain med2, stronger effect = lower value 1.02 | locus YDL035C, strain GPR1, stronger effect = lower value 0.98 | locus YDL040C, strain nat1, stronger effect = lower value 1.01 | locus YDL074C, strain BRE1, stronger effect = lower value 0.997 | locus YDL101C, strain DUN1, stronger effect = lower value 0.999 | locus YDL134C, strain PPH21, stronger effect = lower value 1 | locus YDL185W, strain tfp1, stronger effect = lower value 1.01 | locus YDL192W, strain arf1, stronger effect = lower value 1.02 | locus YDR001C, strain nth1, stronger effect = lower value 1.02 | locus YDR069C, strain doa4, stronger effect = lower value 1.03 | locus YDR101C, strain arx1, stronger effect = lower value 0.989 | locus YDR137W, strain rgp1, stronger effect = lower value 0.975 | locus YDR150W, strain NUM1, stronger effect = lower value 1.01 | locus YDR159W, strain sac3, stronger effect = lower value 0.978 | locus YDR162C, strain NBP2, stronger effect = lower value 1.01 | locus YDR195W, strain ref2 1.06 | locus YDR297W, strain sur2, stronger effect = lower value 1.01 | locus YDR318W, strain mcm21, stronger effect = lower value 1 | locus YDR334W, strain swr1, stronger effect = lower value 1.02 | locus YDR335W, strain msn5, stronger effect = lower value 1.03 | locus YDR388W, stronger effect = lower value 1.02 | locus YDR392W, strain spt3, stronger effect = lower value 0.829 | locus YDR502C, strain sam2, stronger effect = lower value 1 | locus YEL003W, strain gim4, stronger effect = lower value 1.02 | locus YEL037C, strain rad23, stronger effect = lower value 1.02 | locus YEL061C, strain CIN8 (second series), stronger effect = lower value 1.02 | locus YEL061C, strain CIN8, stronger effect = lower value 1.01 | locus YER015W, strain faa2, stronger effect = lower value 1.01 | locus YER016W, strain bim1, stronger effect = lower value 1.01 | locus YER110C, stronger effect = lower value 1.02 | locus YER111C, strain swi4, stronger effect = lower value 1.01 | locus YER155C, strain BEM2 (second series), stronger effect = lower value 0.926 | locus YER155C, strain BEM2, stronger effect = lower value 1 | locus YER167W, strain BCK2, stronger effect = lower value 0.998 | locus YFR010W, strain ubp6, stronger effect = lower value 1.03 | locus YGL078C, strain dbp3, stronger effect = lower value 1.01 | locus YGL086W, strain mad1, stronger effect = lower value 0.988 | locus YGL167C, strain pmr1, stronger effect = lower value 1.02 | locus YGL173C, strain kem1, stronger effect = lower value 1.01 | locus YGL227W, strain vid30, stronger effect = lower value 1.01 | locus YGL240W, strain doc1, stronger effect = lower value 1.01 | locus YGL248W, strain PDE1, stronger effect = lower value 0.994 | locus YGL253W, strain hxk2, stronger effect = lower value 1.03 | locus YGR078C, strain PAC10, stronger effect = lower value 0.997 | locus YGR135W, strain pre9, stronger effect = lower value 1.04 | locus YGR229C, strain SMI1, stronger effect = lower value 1.01 | locus YGR252W, strain gcn5, stronger effect = lower value 0.994 | locus YHR013C, strain ard1, stronger effect = lower value 1.04 | locus YHR027C, strain rpn1, stronger effect = lower value 1.01 | locus YHR030C, strain SLT2, stronger effect = lower value 1 and 0.973 | locus YHR079C, strain IRE1 (second series), stronger effect = lower value 0.997 | locus YHR079C, strain IRE1, stronger effect = lower value 0.967 | locus YHR094C, strain hxt1, stronger effect = lower value 1.01 | locus YHR129C, strain ARP1, stronger effect = lower value 0.996 | locus YHR142W, strain chs7, stronger effect = lower value 1.03 | locus YHR200W, strain rpn10, stronger effect = lower value 1 | locus YIL066C, strain RNR3, stronger effect = lower value 0.997 | locus YIL073C, strain SPO22, stronger effect = lower value 1.08 | locus YIL125W, strain kgd1, stronger effect = lower value 1 | locus YIR030C, strain dcg1, stronger effect = lower value 1.01 | locus YJL092W, strain hpr5, stronger effect = lower value 1.01 | locus YJL095W, strain BCK1 (second series), stronger effect = lower value 1 | locus YJL095W, strain BCK1, stronger effect = lower value 0.989 and 0.986 | locus YJL115W, strain asf1, stronger effect = lower value 1.01 | locus YJL129C, strain trk1, stronger effect = lower value 0.956 | locus YJL134W, strain LCB3, stronger effect = lower value 1 | locus YJL154C, strain vps35, stronger effect = lower value 1.01 | locus YJL164C, strain tpk1, stronger effect = lower value 1 | locus YJL166W, strain qcr8, stronger effect = lower value 1.01 | locus YJL168C, strain set2, stronger effect = lower value 1 | locus YJL187C, strain SWE1 (second series), stronger effect = lower value 0.995 | locus YJL187C, strain SWE1, stronger effect = lower value 1.01
